These results are taken from PubChem BioAssay (NCATS).

The nature of experiment [1]: Primary qHTS for inhibitors of La Crosse Virus (LACV) - induced cell death in SH-SY5Y cells (AID 1508616). Also: potency is read from the fitted curve at half-maximal effect. Put shortly: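 Protection against LACV-induced cell death is scored in SH-SY5Y cells exposed to compounds and virus (0.01 MOI) for 6 days. Data normalized to virus-infected DMSO wells and virus-free DMSO wells.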
Experiment [2] concerns the target Calcium and integrin-binding protein 1 (Homo sapiens) (UniProt Q99828). Briefly: Validation qHTS for Identification of Calcium Integrin Binding protein 1 (CIB1) Competitor (AID 1508618). Summed up:
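CIB1-GST (1 uM final) incubated 15 min at room temperature with compounds (up to 114 uM), then FITC-labelled alphaIIb peptide (100 nM) added. FP read (Ex 480/Em 540) after 15 min, pH 7.4 buffer containing 5 mM CaCl2.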

The nature of experiment [3]: Primary qHTS for small molecule stabilizers of the endoplasmic reticulum resident proteome: Secreted ER Calcium Modulated Protein (SERCaMP) assay (AID 1508630). Put shortly:
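GLuc-SERCaMP-expressing SH-SY5Y cells, pretreated 16 h with compound, are challenged with thapsigargin to empty ER calcium stores; after 4 h, coelenterazine is added directly to the medium and luminescence is imaged.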

In the next experiment the target is Papain (Carica papaya) (UniProt P00784). Nature of the experiment: Primary qHTS assay for inhibitors of the protease papain (AID 1645873).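 Also: papain turnover of Z-FR-AMC read as the AMC fluorescence gain over 10 min; series mostly up to about 50 µM.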
For experiment [4], the target named is N-terminal Xaa-Pro-Lys N-methyltransferase 1 (Homo sapiens) (UniProt Q9BV86). Nature of the experiment: Confirmatory qHTS for Inhibitors of N-terminal methyltransferase 1 (NTMT1): MTaseGlo Assay (AID 1645874). Also: potency is read from the fitted curve at half-maximal effect; nearly all actives have a fitted effect of over 65% in size. Put shortly:
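qHTS format: NTMT1 125 nM, SAM 100 uM, peptide SPKRIA 1 uM final; 15 min compound preincubation, 30 min reaction at room temperature. MTase-Glo luminescence.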

Experiment [5] in a line: Confirmatory qHTS for small molecule stabilizers of the endoplasmic reticulum resident proteome: Secreted ER Calcium Modulated Protein (SERCaMP) assay (AID 1508628). Also: potency is read from the fitted curve at half-maximal effect; nearly all actives have a fitted effect of over 40% in size. Summed up:
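SH-SY5Y cells stably expressing GLuc-SERCaMP, treated 16 h with compound (primary 1.53, 7.67, 38.3 uM; confirmation 11 concentrations, up to 76.6 uM), then 100 nM thapsigargin for 4 h. Secreted Gaussia luciferase in medium read by coelenterazine luminescence.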

Experiment [6] concerns the target Calcium and integrin-binding protein 1 (Homo sapiens) (UniProt Q99828). Briefly: Primary qHTS for Identification of Calcium Integrin Binding Protein 1 (CIB1) Competitor (AID 1508620). Also: potency is read from the fitted curve at half-maximal effect. Summed up:
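Fluorescence polarization competition: GST-tagged CIB1 (1 uM final) preincubated with compound 15 min at room temperature, then FITC-labelled alphaIIb peptide (100 nM final) added. After 15 min at room temperature, polarization read at Ex 480/Em 540.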

Experiment [7] in a line: A High-Content qHTS Against Drug Library for the Identification of Small Molecules that Inhibit DYT1 Early Onset Primary Dystonia-Associated Cell Pathology (AID 1645839; calls by dose curve; also: potency is read from the fitted curve at half-maximal effect). Put shortly: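 Flp-In T-REx 293 cells with tetracycline-inducible EGFP-delE hTOR1A (WT EGFP-hTOR1A as reference), 800 cells/well; compound added with tetracycline, 48 h at 37 C. Fixed, permeabilized cells imaged; %pathology (punctate TorsinA) primary, cell count counterscreen.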

Experiment [8] addresses Cytochrome P450 2C9 (Homo sapiens) (UniProt P11712). Briefly: Cytochrome P450 family 2 subfamily C member 9 (CYP2C9) small molecule antagonists: luciferase biochemical (cell-free) qHTS assay (AID 1645842; active = well fitted curve in the direction sought with a large enough effect in the repeat runs; an effect the other way counts as inactive or inconclusive; also: potency is read from the fitted curve at half-maximal effect; nearly all actives have a fitted effect of over 55% in size). Put shortly:
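Luminescence, after 20 min with luciferin detection reagent, reflected CYP2C9 turnover during a 1 h NADPH-driven reaction at 37C. Enzyme-substrate mix contained 0.4% bovine serum albumin and was preincubated with compound 10 min at room temperature.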

Experiment [9] is described as follows: Primary qHTS for inhibitors of nuclear receptor binding SET domain protein 2 (NSD2) in an isogenic RCH-ACV NSD2 p.E1099K mutant (9B) (AID 1645876). Also: nearly all actives have a fitted effect of over 70% in size. Also: potency is read from the fitted curve at half-maximal effect.
A short description of experiment [10]: Cytotoxicity counterscreen for inhibitors of SARS-CoV-2 cell entry (AID 1645845; calls by dose curve; also: series mostly up to about 57 µM; nearly all actives have a fitted effect of over 50% in size). Particulars: outcome: dose series up to 57.1 µM unless noted. Put shortly: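 HEK293-ACE2 cells (Expi293F stably expressing human ACE2) seeded overnight, then compound for 1 h plus 48 h at 37C. Viability as ATP content by luminescence; normalized to wells with cells and media-only wells.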

In experiment [11] the target is Cytochrome P450 2D6 (Homo sapiens) (UniProt P10635). Nature of the experiment: Cytochrome P450 family 2 subfamily D member 6 (CYP2D6) small molecule antagonists: luciferase biochemical (cell-free) qHTS assay (AID 1645840; active = well fitted curve in the direction sought with a large enough effect in the repeat runs; an effect the other way counts as inactive or inconclusive; also: potency is read from the fitted curve at half-maximal effect; nearly all actives have a fitted effect of over 55% in size). Put shortly: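 P450-Glo luminescent screen: recombinant CYP2D6 enzyme–proluciferin substrate mix preincubated with compound 10 min at room temperature, then NADPH regeneration added for 1 h at room temperature. Detection reagent added for 20 min; luciferin light read as relative luminescence units.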

Results filed as inconclusive are left out. A call without a number means that no potency is given here. Calls of active or inactive are those of the source. Unless noted, calls follow the shape of the dose curve; as a rule, active = well fitted curve in the direction sought with a large enough effect; inconclusive = small, poorly fitted or top-dose-only effect, or another doubt; inactive = no such curve, though single readings can be large; an effect the other way counts as inactive or inconclusive.

Sequence of Papain (Carica papaya) (P00784 whole entry, looked up): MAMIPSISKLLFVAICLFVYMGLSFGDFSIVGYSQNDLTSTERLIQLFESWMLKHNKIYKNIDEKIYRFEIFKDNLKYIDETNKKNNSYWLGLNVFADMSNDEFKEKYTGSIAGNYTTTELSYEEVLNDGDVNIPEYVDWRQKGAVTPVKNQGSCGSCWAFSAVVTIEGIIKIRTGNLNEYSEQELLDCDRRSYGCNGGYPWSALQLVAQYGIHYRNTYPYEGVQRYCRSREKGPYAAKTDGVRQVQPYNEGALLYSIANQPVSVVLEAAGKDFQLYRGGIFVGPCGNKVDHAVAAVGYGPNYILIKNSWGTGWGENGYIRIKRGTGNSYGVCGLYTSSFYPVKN
Sequence of Calcium and integrin-binding protein 1 (Homo sapiens) (Q99828 whole entry, looked up): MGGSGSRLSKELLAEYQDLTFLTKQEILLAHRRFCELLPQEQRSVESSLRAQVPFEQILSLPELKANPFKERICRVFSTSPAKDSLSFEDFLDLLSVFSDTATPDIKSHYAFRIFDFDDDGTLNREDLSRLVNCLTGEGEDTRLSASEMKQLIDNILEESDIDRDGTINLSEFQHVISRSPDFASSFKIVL
Sequence of Cytochrome P450 2C9 (Homo sapiens) (P11712 whole entry, looked up): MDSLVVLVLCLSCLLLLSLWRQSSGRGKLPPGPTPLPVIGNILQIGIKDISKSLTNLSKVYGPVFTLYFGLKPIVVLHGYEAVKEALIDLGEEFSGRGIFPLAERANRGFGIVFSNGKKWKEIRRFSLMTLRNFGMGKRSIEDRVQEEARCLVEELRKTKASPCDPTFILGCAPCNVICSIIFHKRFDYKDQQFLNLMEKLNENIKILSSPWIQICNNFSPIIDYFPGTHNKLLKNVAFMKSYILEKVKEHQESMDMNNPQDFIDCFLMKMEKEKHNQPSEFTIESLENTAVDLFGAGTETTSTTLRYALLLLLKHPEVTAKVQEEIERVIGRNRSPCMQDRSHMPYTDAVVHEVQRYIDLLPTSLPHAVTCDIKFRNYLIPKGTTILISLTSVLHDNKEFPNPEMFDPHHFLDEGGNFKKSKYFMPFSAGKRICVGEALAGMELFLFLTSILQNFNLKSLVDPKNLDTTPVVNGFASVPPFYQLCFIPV
Sequence of Cytochrome P450 2D6 (Homo sapiens) (P10635 whole entry, looked up): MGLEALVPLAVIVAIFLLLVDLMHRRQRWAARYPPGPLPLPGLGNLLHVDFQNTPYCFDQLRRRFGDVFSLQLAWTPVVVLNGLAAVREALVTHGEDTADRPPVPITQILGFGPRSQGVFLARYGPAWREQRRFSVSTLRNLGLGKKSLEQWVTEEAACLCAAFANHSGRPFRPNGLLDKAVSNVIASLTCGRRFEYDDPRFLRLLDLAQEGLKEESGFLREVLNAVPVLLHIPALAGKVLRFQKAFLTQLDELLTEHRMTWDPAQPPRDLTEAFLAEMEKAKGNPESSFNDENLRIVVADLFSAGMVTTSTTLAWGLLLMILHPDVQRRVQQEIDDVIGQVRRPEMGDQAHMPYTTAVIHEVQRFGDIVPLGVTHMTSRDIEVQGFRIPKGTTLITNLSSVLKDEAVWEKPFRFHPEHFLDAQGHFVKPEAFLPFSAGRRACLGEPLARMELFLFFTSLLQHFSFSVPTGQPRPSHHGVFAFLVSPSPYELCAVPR
Sequence of N-terminal Xaa-Pro-Lys N-methyltransferase 1 (Homo sapiens) (Q9BV86 whole entry, looked up): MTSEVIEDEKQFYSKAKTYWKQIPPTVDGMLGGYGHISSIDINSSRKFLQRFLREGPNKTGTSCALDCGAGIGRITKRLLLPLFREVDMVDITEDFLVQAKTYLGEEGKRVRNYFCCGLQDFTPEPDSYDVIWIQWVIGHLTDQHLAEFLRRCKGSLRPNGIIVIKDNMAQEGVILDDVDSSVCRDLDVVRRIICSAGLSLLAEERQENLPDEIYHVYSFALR

As for `NC(=O)CI`, the Potency entry (in [1]; in experiment [2]; with Papain (Carica papaya)) was “inactive” throughout. Also, in experiment [3], the result was inactive. In experiment [4], the Potency is 12.3 µM (active).
With `CCCN(CCC)CCc1c[nH]c2ccc(C(N)=O)cc12`, in experiment [1], the Potency result was “inactive”. For the same compound, the result in [3] was inactive.
Turning to `CCCn1c(C)c(C(=O)c2ccc3ccccc3c2)c2ccccc21`, in experiment [1], the Potency entry is “inactive”. The outcome in [3] was inactive.
Consider `C[Se]C[C@H](N)C(=O)O`, for which the Potency entry in experiment [1] is “inactive”. Moreover, the result in experiment [3] was inactive.
In the case of `CCCn1c(=O)c2[nH]c(C3CCCC3)nc2n(CCCOC(=O)c2ccc(S(=O)(=O)F)cc2)c1=O`, the Potency entry (in experiment [2]; with Papain (Carica papaya)) was “inactive” in each case. For the same compound, the result in [3] was inactive.
As for `C[C@H]1C2Cc3ccc(O)cc3[C@@]1(C)CCN2CC1CC1`, the Potency entry (in [2]; in the experiment with Papain (Carica papaya)) was “inactive” throughout.
In the case of `Oc1ccc2c3c1O[C@H]1c4[nH]c5ccccc5c4C[C@@]4(O)C(C2)N(CC2CC2)CCC314` (some centres undefined), the Potency entry (in experiment [2]; in the experiment with Papain (Carica papaya)) was “inactive” in each case. Moreover, the Potency in experiment [5] was 12.6 µM (active).
`C[CH2][Hg][S]c1ccccc1C(=O)O`: the Potency in [6] was 22.4 µM (active); in [7], 5.01 µM (active); in experiment [8] it was 3.47 µM (active); in experiment [9] it was 0.668 µM (active). Also, the result in experiment [3] was inactive.
For the compound `C=C(C)[C@H]1O[C@H]2CC[C@@]3(C)[C@@](O)(CC[C@H]4[C@@H]5OC(C)(C)[C@H]6C[C@@H]7C(=C)Cc8c(Cl)cc9[nH]c(c5c9c8[C@@]76O)[C@@]43C)[C@]23O[C@@H]3[C@H]1O`, the Potency result in experiment [6] was “inactive”.
As to `CC(C)(C)OC(=O)NC1[C@H]2CNC[C@@H]12` (some centres undefined), the Potency result (in experiment [2]; with Papain (Carica papaya)) was “inactive” in each case.
With `C[C@@H]1O[C@@H](O[C@H]2C[C@@H](O)[C@]3(CO)[C@@H]4C(CC[C@]3(O)C2)[C@@]2(O)CC[C@H]([C@@H]3COC(=O)C3)[C@@]2(C)C[C@H]4O)[C@H](O)[C@H](O)[C@H]1O` (some centres undefined), the Potency entry (in experiment [2]; with Papain (Carica papaya)) was “inactive” in each case. Also, in experiment [3], the result was inactive.
`CCNC(=O)[C@H]1O[C@@H](n2cnc3c(N)ncnc32)[C@H](O)[C@@H]1O`: the Potency entry (in experiment [2]; with Papain (Carica papaya)) was “inactive” throughout. In addition, in [3], the outcome was inactive.
For `Nc1cc2c(ncn2CCOCP(=O)(O)O)c(=O)[nH]1`, the Potency entry (in experiment [2]; with Papain (Carica papaya)) was “inactive” each time.
Consider `CC1=CC2/C=C(\C)CCC(O)C3OC(C)(C)OC3CC(=O)OC23C(=O)NC(CC(C)C)C3C1C` (centres undefined), for which the Potency result in experiment [6] is “inactive”.
Turning to `CC(=O)c1c(O)c(C)c(O)c(Cc2c(O)c3c(c(C(=O)/C=C/c4ccccc4)c2O)OC(C)(C)C=C3)c1O`, the Potency entry (in experiment [1]; with Papain (Carica papaya); in [9]) was “inactive” each time. For the same compound, in [10], the result was inactive.
Take `CCN(CCCl)Cc1ccccc1Br`: the Potency in [1] is 2.82 µM (active). Further, the result in experiment [3] was inactive.
Consider `CC1(C(=O)O)C2CCC(O2)C1(C)C(=O)O` (centres undefined), for which the Potency result (in [2]; with Papain (Carica papaya)) was “inactive” each time. For the same compound, the result in [3] was inactive.
As for `CCCN1CCc2cccc3c2[C@H]1Cc1ccc(O)c(O)c1-3`, the Potency entry (in experiment [2]; with Papain (Carica papaya)) was “inactive” throughout. For the same compound, the outcome in experiment [3] was inactive.
In the case of `CN1CCC[C@@H]1Cc1c[nH]c2ccc(Nc3ncccc3[N+](=O)[O-])cc12`, the Potency entry (in experiment [2]; in experiment [6]; with Papain (Carica papaya); in experiment [9]) was “inactive” in each case. For the same compound, the values for the Potency in [11] and in [8] were 3.01 µM (active) and 19 µM (active), respectively.
